Some test systems named below: SK-MEL-2 melanoma; EKVX NSCLC; SN12C renal; UO-31 renal; TK-10 renal; ACHN renal; CAKI-1 renal; A498 renal; CCRF-CEM leukemia; MOLT-4 leukemia; SR leukemia; RPMI-8226 leukemia; OVCAR-8 ovarian; OVCAR-5 ovarian; OVCAR-4 ovarian; SK-OV-3 ovarian; OVCAR-3 ovarian; HS 578T breast; NCI/ADR-RES ovarian; IGROV1 ovarian.
Holding throughout (experiment): NCI-60 one-dose screen, 48 h (100 = growth as untreated, 0 = no growth, -100 = all killed)
Details in all cases: 10 µM unless noted

The record followed here is PubChem BioAssay (NCI).

Structures are written as SMILES. The panel holds about 83,000 compounds, 20% with a hit somewhere; the sample as a whole holds those more often.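 In brief: 96-well plates, 48 h treatment, single concentration, percent growth endpoint.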 A number with no mark means an inactive call. Activity calls are given as the source filed them. Rule for the calls: active = growth percent below 10; inactive = the rest.

Turning to `CCCCCCCCc1cccc(CC(=O)Nc2ccc(C)cc2C(=O)O)c1`, the growth in the assay with SK-MEL-2 melanoma was 86.3% [25 µM]; in the assay on EKVX NSCLC it was 66.5% [25 µM]; in the assay with SN12C renal, 51% [25 µM]; in the assay with UO-31 renal, 53.8% [25 µM]; in the assay on TK-10 renal, 63.1% [25 µM]; with ACHN renal, 46.7% [25 µM]. For the same compound, the growth in the assay with CAKI-1 renal is 36.1% [25 µM]; in the assay with A498 renal, 123% [25 µM]; in the assay on CCRF-CEM leukemia it was 26.7% [25 µM]; with MOLT-4 leukemia, 17.9% [25 µM]; in the assay on SR leukemia it was 31.1% [25 µM]; in the assay with RPMI-8226 leukemia, 25.4% [25 µM]. Moreover, the growth in the assay on OVCAR-8 ovarian was 45.6% [25 µM]; with OVCAR-5 ovarian, 75.6% [25 µM]; in the assay on OVCAR-4 ovarian it was 86.1% [25 µM]; in the assay on SK-OV-3 ovarian, 89.2% [25 µM]; in the assay on OVCAR-3 ovarian it was 69.4% [25 µM]; in the assay with HS 578T breast it was 89.8% [25 µM]. Besides, the growth in the assay with NCI/ADR-RES ovarian is 49.6% [25 µM].
Consider `CS(=O)(=O)Nc1cccc(-n2cnc3cc(-c4ccc(O)cc4)ccc32)c1`, for which the growth in the assay on SK-MEL-2 melanoma is 27.2%; in the assay on EKVX NSCLC it was 51.6%; in the assay with SN12C renal it was 41.1%; in the assay with UO-31 renal it was 44.3%; with TK-10 renal it was 93%; in the assay on ACHN renal it was 49.7%. Also, the growth with CAKI-1 renal was 30.6%; in the assay on A498 renal, 149%; with CCRF-CEM leukemia, 22.2%; with MOLT-4 leukemia, 24.4%; with SR leukemia it was 32.1%; in the assay on RPMI-8226 leukemia, 27.2%. Besides, the growth is 30.8% in the assay with OVCAR-8 ovarian; 56% in the assay with OVCAR-5 ovarian; 67.1% in the assay with OVCAR-4 ovarian; 35.6% in the assay on SK-OV-3 ovarian; 30.7% in the assay with OVCAR-3 ovarian; 40.8% in the assay on HS 578T breast. Also, the growth in the assay with NCI/ADR-RES ovarian was 29.8%.
As for `COc1ccc2c(c1)C(Sc1ccc(Cl)cc1)c1c(nc(N)c(C#N)c1N)O2` (configuration not stated), the growth was 79.5% in the assay on SK-MEL-2 melanoma; 43.8% in the assay with EKVX NSCLC; 55.7% in the assay on SN12C renal; 26.5% with UO-31 renal; 99.1% in the assay on TK-10 renal; 60.1% in the assay with ACHN renal. The growth was 51.9% with CAKI-1 renal; 84.4% in the assay on A498 renal; -10.6% (active) in the assay on CCRF-CEM leukemia; -1.37% (active) with MOLT-4 leukemia; -3.94% (active) in the assay on SR leukemia; 29.4% in the assay on RPMI-8226 leukemia. Further, the growth with OVCAR-8 ovarian was 73.6%; with OVCAR-4 ovarian, 73.5%; with SK-OV-3 ovarian, 107%; with IGROV1 ovarian it was 25.9%; in the assay on OVCAR-3 ovarian, 93.2%; in the assay with HS 578T breast it was 45.8%. Moreover, in the assay with NCI/ADR-RES ovarian, the growth was 73.6%.
With `CN(C)CCOc1ccc(C(=O)C2[C@H](c3ccc(Cl)cc3)[C@@H](c3ccccc3)NC23C(=O)Nc2ccc(Cl)cc23)cc1` (some centres not stated), the growth was -92.5% (active) in the assay on SK-MEL-2 melanoma; -93.9% (active) in the assay with EKVX NSCLC; -94.5% (active) in the assay on SN12C renal; -99.7% (active) in the assay with UO-31 renal; -96.7% (active) in the assay on TK-10 renal; -100% (active) in the assay on ACHN renal. In addition, the growth was -98.6% (active) in the assay with CAKI-1 renal; -95.9% (active) with A498 renal; -65.4% (active) with CCRF-CEM leukemia; -77.4% (active) in the assay on MOLT-4 leukemia; -77.4% (active) in the assay on SR leukemia; -43.6% (active) in the assay on RPMI-8226 leukemia. The growth in the assay on OVCAR-8 ovarian was -67.9% (active); in the assay on OVCAR-5 ovarian it was -79.2% (active); in the assay on OVCAR-4 ovarian, -91.5% (active); in the assay on SK-OV-3 ovarian, -86.4% (active); in the assay with OVCAR-3 ovarian it was -51.4% (active); with HS 578T breast, -29.4% (active). For the same compound, the growth with NCI/ADR-RES ovarian was -90.7% (active).
Take `C/C(=N\Nc1ccc(C(=O)O)cc1)c1cnn(-c2cc(=O)[nH]c3ccc(C)cc23)c1C`: the growth in the assay on SK-MEL-2 melanoma was 106%; in the assay on EKVX NSCLC, 93%; in the assay with SN12C renal it was 92.6%; in the assay with UO-31 renal it was 67.9%; in the assay on TK-10 renal, 104%; with ACHN renal, 99.4%. Also, the growth is 89.7% with CAKI-1 renal; 108% in the assay on A498 renal; 93% in the assay on CCRF-CEM leukemia; 97.8% with MOLT-4 leukemia; 88.6% with SR leukemia; 85.1% in the assay on RPMI-8226 leukemia. Further, the growth in the assay with OVCAR-8 ovarian was 104%; in the assay with OVCAR-5 ovarian, 99.2%; in the assay on OVCAR-4 ovarian, 94.6%; with SK-OV-3 ovarian, 94.3%; with OVCAR-3 ovarian, 98.9%; in the assay on HS 578T breast, 92.5%. For the same compound, the growth in the assay on NCI/ADR-RES ovarian is 101%.
For the compound `N#Cc1ccc(C(=O)NNC(=O)CSc2nc3sc4c(c3c(=O)n2-c2ccc(Cl)cc2)CCCC4)cc1`, the growth with SK-MEL-2 melanoma was 94.2%; in the assay on EKVX NSCLC it was 54.3%; in the assay on SN12C renal, 41.7%; with UO-31 renal, 42.7%; in the assay with TK-10 renal it was 115%; in the assay on ACHN renal, 71.2%. Moreover, the growth in the assay with CAKI-1 renal is 53.1%; in the assay on A498 renal, 89.2%; in the assay on CCRF-CEM leukemia, 48.9%; in the assay on MOLT-4 leukemia, 46.3%; in the assay on SR leukemia, 47.6%; in the assay with RPMI-8226 leukemia, 54.6%. Moreover, the growth was 34.4% in the assay with OVCAR-8 ovarian; 73.8% in the assay with OVCAR-4 ovarian; 72.7% in the assay on SK-OV-3 ovarian; 30.7% with IGROV1 ovarian; 91.8% with OVCAR-3 ovarian; 59.4% in the assay on HS 578T breast. For the same compound, in the assay with NCI/ADR-RES ovarian, the growth was 67.3%.
With `S=C(Nc1ccc(OCc2nc3ccc(Cl)cc3[nH]2)cc1)NC1CCCCC1`, the growth is -44.9% (active) in the assay on SK-MEL-2 melanoma; -7.76% (active) with EKVX NSCLC; -80.6% (active) in the assay on SN12C renal; -7.63% (active) in the assay on UO-31 renal; -10.8% (active) in the assay with TK-10 renal; -16% (active) with ACHN renal. Moreover, the growth in the assay on CAKI-1 renal was -5.65% (active); in the assay on A498 renal it was -1.77% (active); in the assay on CCRF-CEM leukemia, 5.6% (active); with MOLT-4 leukemia it was 1.31% (active); in the assay with SR leukemia it was -27.3% (active); in the assay with RPMI-8226 leukemia, -13.1% (active). Besides, the growth in the assay with OVCAR-8 ovarian was -10% (active); in the assay on OVCAR-5 ovarian, -12.8% (active); in the assay with OVCAR-4 ovarian, 10.6%; in the assay on SK-OV-3 ovarian, 29.2%; with OVCAR-3 ovarian, -3.28% (active); with HS 578T breast, 14.8%. For the same compound, the growth with NCI/ADR-RES ovarian is -14.8% (active).
As to `CCCN(CCC)S(=O)(=O)c1ccc(C(=O)O)cc1.CCCN(CCC)S(=O)(=O)c1ccc(C(=O)O)cc1.[Cl][Pt+2][Cl].[NH2-].[NH2-]`, the growth with SK-MEL-2 melanoma is -31.6% (active); in the assay on EKVX NSCLC, 44.8%; in the assay on SN12C renal, 12.4%; with UO-31 renal, 98.4%; in the assay on TK-10 renal it was 109%; in the assay with ACHN renal, 13.4%. In addition, the growth is 32.4% in the assay with CAKI-1 renal; 91.5% in the assay on A498 renal; 50.4% in the assay with CCRF-CEM leukemia; -2.08% (active) with MOLT-4 leukemia; 3.39% (active) in the assay with SR leukemia; 12.3% in the assay on RPMI-8226 leukemia. Further, the growth with OVCAR-8 ovarian was 39.7%; in the assay on OVCAR-5 ovarian, 24.5%; in the assay with OVCAR-4 ovarian, 35.4%; in the assay with SK-OV-3 ovarian, 18.8%; with OVCAR-3 ovarian, 0.454% (active); in the assay on HS 578T breast it was 80.8%. The growth with NCI/ADR-RES ovarian is 101%.
